High-throughput results deposited in PubChem BioAssay by National Center for Advancing Translational Sciences (NCATS).
Shown are actives, neighbours in structure and some others; about 7.3% of the full set was active somewhere.
VP16 counter: counter-screen for ROR gamma inhibitors: Gal4-VP16 reporter. Potency, µM (series often up to 53.6 µM), without a hit: at the highest dose activity, negative = inhibition, hits mostly inhibitors. Drosophila S2 Gal4-VP16 UAS-luciferase, luminescence, 20 h. 310,000 tested, 3.5% active. AID 2546;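 note: Gal4-VP16 expression switched on by copper sulfate through the metallothionein promoter; nearly all actives have a fitted effect of over 50% in size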
RORg inh: inhibitors of mouse ROR gamma transcriptional activity; Drosophila S2 Gal4-RORgamma UAS-luciferase reporter, 20 h; P51450; 310,000 tested, 5.4% active; Potency, µM (doses to about 53.6 µM), for inactives: at the top dose activity change, negative = inhibition, actives largely listed as inhibitors; note: nearly all actives have a fitted effect of over 60% in size
Target sequence (P51450 whole entry, looked up, the tested form may be a part): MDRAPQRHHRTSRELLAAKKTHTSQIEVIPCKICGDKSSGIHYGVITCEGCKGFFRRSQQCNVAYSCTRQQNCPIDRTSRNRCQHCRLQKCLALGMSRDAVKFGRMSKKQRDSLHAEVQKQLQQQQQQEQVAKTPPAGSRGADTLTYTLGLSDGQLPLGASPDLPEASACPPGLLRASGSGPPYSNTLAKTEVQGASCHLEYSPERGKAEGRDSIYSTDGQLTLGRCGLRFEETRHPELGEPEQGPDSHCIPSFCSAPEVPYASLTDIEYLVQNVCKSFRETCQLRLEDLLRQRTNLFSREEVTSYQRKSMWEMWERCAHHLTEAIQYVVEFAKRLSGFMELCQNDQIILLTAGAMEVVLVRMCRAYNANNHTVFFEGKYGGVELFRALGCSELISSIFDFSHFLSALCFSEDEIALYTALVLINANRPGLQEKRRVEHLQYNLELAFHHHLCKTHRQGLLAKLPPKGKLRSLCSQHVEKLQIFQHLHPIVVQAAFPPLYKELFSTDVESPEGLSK
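Schneider cells (Drosophila), stable Gal4 DBD–ROR gamma + UAS-luc; 1 hr cmpd preincubation; Cu2+ induction 700 uM final; 20 hr ambient; luminescence.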
Tau fluor cs: counter-screen for tau fibril formation inhibitors | 280,000 tested, 0.93% active | AID 1463 | Potency, µM (top dose mostly 57.7 µM), inactives show top-dose activity change, negative = decrease | tau K18 P301L Alexa594 fluorescence, heparin fibrillization; note: nearly all actives have a fitted effect of over 55% in size
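Human K18 P301L tau (15 uM unlabeled plus 0.24 uM Alexa 594-labeled, final) in 100 mM sodium acetate pH 7 was mixed with compound and 20 uM heparin and incubated 6 hr at 37 C.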
Tau ThT inhib: tau fibrillization inhibition (ThT binding); P10636; recombinant tau K18 P301L, heparin-induced fibrillization, ThT fluorescence; 270,000 tested, 2.1% active; Potency, µM (series often up to 57.4 µM), without a hit: at the highest dose activity, negative = inhibition, hits mostly inhibitors; note: nearly all actives have a fitted effect of over 55% in size
Target sequence (P10636 561-689 P618L limits assumed): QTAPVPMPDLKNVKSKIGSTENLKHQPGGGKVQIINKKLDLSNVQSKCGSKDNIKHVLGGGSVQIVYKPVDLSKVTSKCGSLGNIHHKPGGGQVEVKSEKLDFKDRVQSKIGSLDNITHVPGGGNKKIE
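Heparin-induced (20 uM) aggregation of recombinant human K18 P301L tau, 15 uM unlabeled with 0.24 uM labeled, pH 7 acetate buffer, 6 hr at 37 C with compound. Fibrils quantified by 30 uM ThT fluorescence after 1 hr ambient incubation.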
Tau FP inhib: blocks human tau fibril formation measured by polarization; 280,000 tested, 0.39% active; Potency, µM (series often up to 57.7 µM), inactives show at the top dose activity, negative = inhibition, hits mostly inhibitors; P10636; K18 P301L tau heparin fibrillization, Alexa594 FP, 6 h; note: nearly all actives have a fitted effect of over 55% in size
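Heparin (20 uM) drove fibril formation of recombinant tau K18 P301L, 15 uM unlabeled with 0.24 uM Alexa 594 label, for 6 hr at 37 C in 100 mM sodium acetate pH 7. Fluorescence polarization (555/632 nm) read 1 hr after 30 uM ThT.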
An asterisk follows results filed as active; ? = inconclusive; · = no result given; ! = not confirmed by another sample; [ ] = dose if it differs, or a comment. Calls come from the whole dose curve; as a rule, active = well fitted curve in the direction sought with a large enough effect; inconclusive = small, poorly fitted or top-dose-only effect, or another doubt; inactive = no such curve, though single readings can be large; an effect the other way counts as inactive or inconclusive. % is set by controls: 0 for no effect and ±100 for the full control effect; potency is the fitted concentration of half-maximal effect.

SMILES	VP16 counter	RORg inh	Tau fluor cs	Tau ThT inhib	Tau FP inhib
CC1(OC(=O)C2CCCC2)C(=O)C=C2C=C(c3ccsc3)N(CCc3c[nH]c4ccccc34)C=C2C1=O (centres undefined)	-1%	3%	0%[11.6 µM]	4.5µM*!	?
CCOC(=O)c1noc2ncnc(Nc3cc(Cl)c(OC)cc3OC)c12	·	·	-6%	-1%	-7%
Cc1cc(-n2c(SCc3ccccc3F)nc3n[nH]c(C)c3c2=N)ccc1Cl	-9%	11%	-21%	5%	18µM*
Cc1[nH]n(-c2ccccc2)c(=O)c1N=Nc1c(Cl)cccc1Cl	?	13µM*	·	·	·
CCCOC(=O)c1ccc(Nc2nc3ccccc3nc2-n2nc(C)cc2C)cc1	·	·	-13%	2%	-9%
CC(Oc1cc2oc(=O)c3c(c2cc1Cl)CCC3)C(=O)N1C[C@H]2C[C@@H](C1)c1cccc(=O)n1C2 (some centres undefined)	-8%	-14%	·	·	·
FC(F)(F)c1cccc(NC(=S)NCc2ccc(Cl)cc2)c1	?	8.9µM*	?	5%	?
CN(c1cccc(Cl)c1)S(=O)(=O)c1cccc(C(=O)Nc2nc3ccccc3[nH]2)c1	3.5µM*	2.8µM*	?	0%	-10%
Cc1cc(=O)cc2oc3cc(N)c(-c4c(C)cc(O)cc4O)c(C)c3nc1-2	-26%	-41%	?	14µM*	22µM*
CCCOc1ccc(N2C(=O)CC(SCCc3nc4ccccc4[nH]3)C2=O)cc1 (centres undefined)	-19%	-3%	-8%	-16%	-2%
Oc1ccc(Br)cc1/C=N/Nc1ncc(-c2ccccc2)cn1	-14%	11µM*	-5%	?	0%
O=C(Cc1cc(=O)[nH][nH]1)N/N=C/c1c(Cl)cccc1Cl	?	21%	?	?	-9%
O=C(O)c1ccc2c(c1)C(=O)N(C(Cc1ccc(O)cc1)C(=O)O)C2=O (centres undefined)	-7%	3%	4%	4%	4%
CCOc1ccc(OCCC(=O)OCC(=O)NCc2ccccc2)cc1	-1%	-16%	·	·	·
CC(C)(C)OC(=O)NCCCC[C@H](NC(=O)c1[nH]cnc1C(=O)N[C@@H](Cc1ccccc1)C(=O)OC(C)(C)C)C(=O)OC(C)(C)C	?	7.9µM*	-21%	-13%	-13%
CC(c1ccccc1)n1cnc2ccccc21 (centres undefined)	-12%	13µM*	-6%	-5%	-7%
CC1=CC(C)(C)n2c(O)c(N=NC(N)=S)c3cc(C)cc1c32	1.8µM*	0.79µM*	-16%	-11%	2%
Cc1ccc(CNC(=O)Cc2c(C)c3cc4c(C)coc4cc3oc2=O)cc1	·	·	1%	-2%	-7%
O=C(CO)[C@@H](O)C(O)[C@@H](O)CO (some centres undefined)	-6%	-8%	·	·	·
N/C(Cc1ccc(Cl)cc1)=N\OC(=O)c1cccc2ccccc12	10µM*	?	?	-20%	?
C=CC1=C2C=C(C3CC3)N(CCCOC(C)C)C=C2C(=O)C(C)(OC(=O)c2ccco2)C1=O (centres undefined)	·	·	-5%[11.6 µM]	-12%[11.5 µM]	-4%[11.6 µM]
COc1ccc(-c2nc(CSCC(=O)N3CCN(c4cccc(C)c4C)CC3)c(C)o2)cc1OC	·	·	-10%	?	2%
S=C(Nc1ccccc1)Nc1ccccc1Br	30%	?	-7%	-6%	-2%
CCC(C)NC(=S)Nc1ccc2nc(N3CCOCC3)cc(C)c2c1 (centres undefined)	?	10µM*	·	·	·
Cc1cc(=O)n2nc(N3CCC(C(=O)Nc4ccc(Br)c(C)c4)CC3)sc2n1	·	·	-25%	?	-4%
SMILES	VP16 counter	RORg inh	Tau fluor cs	Tau ThT inhib	Tau FP inhib
Oc1ccccc1/C=N/N1CCN(c2ccccn2)CC1	9%	13%	-25%	?	-3%
Cc1ccc(C(=O)Nc2ncc(Cc3ccc(F)cc3)s2)o1	?	?	-28%	-13%	-8%
CN1/C(=C\C=N\NC(=O)c2cccnc2)C(C)(C)c2ccccc21	0.89µM*	0.5µM*	9%	?	11%
O=C(O)c1ccc(Nc2c3ccccc3nc3ccccc23)cc1	20µM*	?	·	·	·
CC(C)(C)c1cc(C(=O)NN)n(Cc2ccc(F)cc2)n1	-11%	11µM*	-12%	-1%	-6%
Cc1ccc(/C=N/n2c(-c3ccco3)n[nH]c2=S)cc1	?	7.1µM*	-18%	-13%	11%
CCCn1c(COc2ccccc2OC)nc2ccccc21	?	10µM*	·	·	·
COc1ccccc1CN(Cc1nc2ccccc2c(=O)[nH]1)C(=O)Nc1ccccc1C	?	10µM*	-4%	-14%	8%
Cc1cccc(COC(=O)C(Cc2ccccc2)NC(N)=O)c1 (centres undefined)	-3%	-41%	·	·	·
Cc1cccc(C)c1-n1c(C)cc(/C=N/NC(=O)CSc2ncccn2)c1C	16µM*	?	-28%	?	?
COc1ccc2c3c(cccc13)N(C)N=C2C	-6%	-18%	?	7.1µM*	?
CCn1c2ccc(C)cc2c2nnc(NN)nc21	-7%	1.6µM*	-5%	?	-13%
O=C(CSc1nnc(NC(=O)C2CCC2)s1)Nc1ccc(N2CCOCC2)cc1	-1%	1%	-29%	6.3µM*	6%
Cc1ccc(-c2c(C3C4C=CCC(C)C4C(=O)N3Cc3ccccc3)ccc3ccccc23)cc1 (centres undefined)	7%	32%	·	·	·
COc1ccccc1C(=O)NC(=S)N1CCc2ccccc21	?	?	-3%	-15%	0%
COc1ccc(-c2nc3ccccc3nc2-c2ccc(OC)c(OC)c2)cc1OC	-5%	?	·	·	·
Cc1ccc(C)c(OCCC(=O)OCC(=O)NCc2ccc(F)cc2)c1	-11%	-17%	·	·	·
COc1ccc(-n2c(SCc3ccccc3F)nc3c([nH]c4ccccc43)c2=O)cc1OC	·	·	-11%	-3%	-1%
O=C(CCSc1ccccn1)c1ccccc1	?	20µM*	2%	?	?
CC(C)(C)OC(=O)N1CCC[C@H]1C(=O)Nc1ccc(S(=O)(=O)C(F)F)cc1	3%	31%	·	·	·
COC(=O)N/N=C/c1cn(CCOc2ccccc2OC)c2ccccc12	10%	29%	·	·	·
CCOc1ccc(NC(=O)CNC(=O)c2ccc(OC)c(OC)c2)cc1	-6%	2%	4%	2%	7%
Cc1nnc2n(Cc3ccccc3)c(=O)c3c4c(sc3n12)CCCC4	?	11µM*	-5%	-8%	0%
COc1ccc(CC(=O)NNC(=O)c2ccco2)cc1	-16%	-6%	·	·	·
COc1cccc(-c2nnc(NC(C)=O)o2)c1	?	?	7%	5%	4%
Cc1cnc(CNc2ncncc2-c2cccc(C#N)c2)cn1	9%	-11%	·	·	·
CCOC(=O)c1cnc(-n2nc(C)cc2C)nc1NCCc1ccccc1	1.8µM*	0.89µM*	1%	-15%	-3%
